Inconclusive results are not listed. A number with no mark means an inactive call. Activity calls are given as the source filed them. Calls follow the shape of the dose curve; as a rule, active = well fitted inhibition curve with a large enough effect; inconclusive = small, poorly fitted or top-dose-only effect; inactive = no such curve, though single readings can be large or run the other way. *1 amine or outer side, *2 acyl side, *3 side chain or, on linkers, in order; H or OH if unused. Where a SMILES comes first, the peptide text is derived from it. Bridges are numbered along the chain shown (N, C = ends). [ ]: non-standard residue; d: D form. The star is where a group is joined. pTerphenylCO(4''-OnC5H11) = CCCCCOc1ccc(-c2ccc(-c3ccc(C(=O)*)cc3)cc2)cc1; Orn(4R-OH,5R-OH) = O=C([C@H](C[C@@H](O)[C@@H](O)N[*:3])N[*:1])[*:2]; hTyr(3S-OH,4S-OH) = N[C@H](C(=O)O)[C@H](O)[C@@H](O)c1ccc(O)cc1; Pro(3S-OH,4S-Me) = C[C@H]1CN[C@H](C(=O)O)[C@H]1O; Hyp = O=C(O)[C@@H]1C[C@@H](O)CN1
test system: Zika virus NS2B-NS3 protease (linked construct); assay: Primary screen NINDS Rhodamine qHTS for Zika virus inhibitors (AID 1347160); details: purified NS2B-NS3 protease, Rhodamine110 substrate fluorescence; series mostly up to 57.1 µM; activity change, negative = inhibition: at the top concentration; also: nearly all actives have a fitted effect of over 55% in size
Outline: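 Each compound, titrated, sat 15 min with 25 nM linked protease before 1.5 microM Rhodamine110 substrate went in. Fluorescence gain over the next 15 min, in pH 8.0 Tris with Tween 20, gave Hill-fitted curves.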
% is scaled to controls: 0 for no effect and ±100 for the full control effect; potency is read from the fitted curve at half-maximal effect.

SMILES | activity change, negative = inhibition | outcome | Potency
O=C1Nc2nc(-c3c(O)cccc3OCC3CC3)cc([C@@H]3CCCNC3)c2CO1 | 69.4% |  | 
C=C[C@H](/C=C\c1ccc(O)cc1)c1ccc(O)cc1 | 5% |  | 
C=C1C(=O)OC2CC(C)C(CCC(C)=O)=CCC12 (centres undefined) |  | inactive | 
CCCCC1CCN(CCCN2C(=O)CCc3ccccc32)CC1 | 40.7% |  | 
CN1CCN(c2ccc(OC(F)(F)F)c(Nc3ncc4c(n3)-c3c(c(C(N)=O)nn3CCO)CC4)c2)CC1 |  | inactive | 
C=CC(=O)N1CCCN(c2cc(NCCC(=O)O)nc(-c3ccccn3)n2)CC1 | 8.41% |  | 
CN1CCN(C(=O)CN[C@@H]2C[C@H]2c2ccc(OCc3ccccc3)cc2)CC1 | 4.58% |  | 
O=C(Nc1cnc(Cl)nc1)c1ccc(F)c(F)c1 |  | inactive | 
Nc1c(S(=O)(=O)c2ccccc2)c2nc3ccccc3nc2n1-c1ccc(F)cc1 | -4.6% |  | 
COc1cc(N2CCC(N3CCN(C)CC3)CC2)ccc1Nc1ncc(Cl)c(Nc2ccccc2P(C)(C)=O)n1 |  | inactive | 
C=C1C(=O)O[C@@H]2C3C(=C(C)[C@@H](O)[C@@H](OC(=O)/C(=C/C)COC(C)=O)[C@@H]12)C(=O)[C@H]1O[C@@]31C (some centres undefined) |  | inactive [at 33.1 µM] | 
C=C1CC2OC(=O)C(=C)C2C(OC(=O)/C(C)=C\C)CC2(C)OC1=CC2=O (centres undefined) | 5.61% [at 33.1 µM] |  | 
CN(C)C(=O)C(=O)c1cn(C)c2cc(Cl)c(C(=O)N3CCC(Cc4ccc(F)cc4)CC3)cc12 | 3.01% |  | 
Cn1c(=O)c2c(ncn2Cc2ccc(C(C)(C)C)cc2)n(C)c1=O | 11.5% |  | 
CC(=O)NCc1cccc(OC[C@@H](O)CNCCc2ccc(NS(=O)(=O)c3ccccc3)cc2)c1 |  | inactive | 
O=C(Nc1ccc(-c2ccnc(Nc3ccc(N4CCOCC4)cc3)n2)cc1)C1CCCN1 (centres undefined) | -11.9% |  | 
CC12CCC(OC3OC(CO)C(O)C(O)C3OC3OC(CO)C(O)C(O)C3O)CC1CCC1C2CCC2(C)/C(=C3/COC(=O)C3)CCC12O (centres undefined) | 0.347% [at 15.1 µM] |  | 
CCCCCOc1ccc(-c2ccc(-c3ccc(C(=O)N[C@H]4C[C@@H](O)[C@@H](O)NC(=O)[C@@H]5[C@@H](O)[C@@H](C)CN5C(=O)[C@H]([C@@H](C)O)NC(=O)[C@H]([C@H](O)[C@@H](O)c5ccc(O)cc5)NC(=O)[C@@H]5C[C@@H](O)CN5C(=O)[C@H]([C@@H](C)O)NC4=O)cc3)cc2)cc1 ({pTerphenylCO(4''-OnC5H11)}-[Orn(4R-OH,5R-OH)]T[Hyp][hTyr(3S-OH,4S-OH)]T[Pro(3S-OH,4S-Me)]; lactam 1-C) | -1.48% [at 33.1 µM] |  | 
CC(=O)CC(=O)Nc1ccc(Cl)c(C(F)(F)F)c1 | -4.44% |  | 
CCC(C)/C=C(C)/C=C/C1=CC2=C(Cl)C(=O)C(C)(OC(C)=O)C(=O)C2(O)C(OC)O1 (centres undefined) |  |  | 11.2 µM (active)

SMILES | activity change, negative = inhibition | outcome | Potency
C[C@H](Oc1cc(-c2cnn(C3CCNCC3)c2)cnc1N)c1c(Cl)ccc(F)c1Cl | 317% |  | 
CCC(CC)Nc1nc(C)c(-c2ccc(OC(F)(F)F)cc2OC)nc1OC | 3.57% |  | 
CC(=O)O[C@H]1CC(C)(C)CC2[C@]13CO[C@@]21CCC2[C@@]4(C)CC[C@H](O[C@@H]5OC[C@H](O[C@@H]6O[C@H](CO)[C@@H](O)[C@H](O)[C@H]6O[C@@H]6OC[C@@H](O)[C@H](O)[C@H]6O)[C@H](O)[C@H]5O[C@@H]5O[C@H](CO)[C@@H](O)[C@H](O)[C@H]5O)[C@@](C)(CO)C4CC[C@@]2(C)[C@]1(C)C[C@H]3O (some centres undefined) | -22.1% [at 15.1 µM] |  | 
COC1=CC(=O)C=C(C)C12Oc1c(Cl)c(OC)cc(OC)c1C2=O (centres undefined) |  | inactive [at 33.1 µM] | 
Cc1ccccc1C(C(=O)NC1CCCCC1)N(C(=O)Cn1cnc2ccccc21)c1cccc(F)c1 (centres undefined) | 15.6% |  | 
COc1ccccc1OCCNCC(O)CCOc1cccc2[nH]c3ccccc3c12 (centres undefined) |  | inactive | 
CC(C)(C)Oc1ccc(OCC2Cc3ccccc3CN2C(=O)c2cccc3ccccc23)cc1 (centres undefined) | -15% |  | 
O=C([C@@H](Cc1cccc(C(F)(F)F)c1)NS(=O)(=O)c1cc(F)c2c(c1)CCNC2)N1CCCC1 | 12.1% |  | 
CC[N+]1(C/C2=C/CCCCCC2)CCC(NC(=O)C2c3cc(Cl)ccc3Oc3ccc(Cl)cc32)CC1 (centres undefined) | 284% |  | 
COc1ccccc1N1CCN(c2ncnc3n[nH]c(Br)c23)CC1 | 9.86% |  | 
CCOC(=O)C1=Cc2ccc(C(F)(F)C(F)(F)F)cc2N=C(N)C1 | 31% |  | 
C[C@@H](c1ccc2nccn2c1)n1nnc2ncc(-c3cnn(C)c3)nc21 |  | inactive | 
CCn1c(N)c(C(=O)NC)c(=O)c2ccc(C#CC(C)(O)COC)nc21 (centres undefined) |  | inactive | 
CC(O)C(C)n1ncn(-c2ccc(N3CCN(c4ccc(OCC5COC(Cn6cncn6)(c6ccc(Cl)cc6Cl)O5)cc4)CC3)cc2)c1=O (centres undefined) | 23.1% |  | 
CCC(C)C(=O)OC12C(OC(C)=O)C(C)C3(O)C(C=C(CO)CC4(O)C(=O)C(C)=CC43)C1C2(C)C (centres undefined) | 24.3% [at 33.1 µM] |  | 
C=C(C)C1=C[C@@]2(C)C(=CC1=O)CC[C@@H](O)[C@@H]2C | 12.2% |  | 
CC(=O)O[C@H]1CC(C)(C)CC2[C@]13CO[C@@]21CCC2[C@@]4(C)CC[C@H](O[C@@H]5OC[C@H](O[C@@H]6O[C@H](CO)[C@@H](O)[C@H](O)[C@H]6O[C@@H]6OC[C@@H](O[C@@H]7O[C@H](CO)[C@@H](O)[C@H](O)[C@H]7O)[C@H](O)[C@H]6O)[C@H](O)[C@H]5O[C@@H]5O[C@H](CO)[C@@H](O)[C@H](O)[C@H]5O)[C@@](C)(CO)C4CC[C@@]2(C)[C@]1(C)C[C@H]3O (some centres undefined) | -9.67% [at 10.7 µM] |  | 
Cn1cc(-c2ccc(F)c(C(F)(F)F)c2)nc1C1CCN(c2ncnc3[nH]ncc23)CC1 | 16.8% [at 33.1 µM] |  | 
Cc1cccc(C#Cc2cc(F)cc(C#N)c2)n1 | 72.4% |  | 
